Giardia FBPA inh = Giardia lamblia aldolase inhibition; A8B2U2; purified Giardia FBPA; Potency, µM (highest dose often 59.6 µM), inactives show at the top dose activity, negative = inhibition, most hits filed as inhibitors; 0.71% of 290,000 active; AID 2451; further: nearly all actives have a fitted effect of over 55% in size
Target sequence (A8B2U2 whole entry, looked up): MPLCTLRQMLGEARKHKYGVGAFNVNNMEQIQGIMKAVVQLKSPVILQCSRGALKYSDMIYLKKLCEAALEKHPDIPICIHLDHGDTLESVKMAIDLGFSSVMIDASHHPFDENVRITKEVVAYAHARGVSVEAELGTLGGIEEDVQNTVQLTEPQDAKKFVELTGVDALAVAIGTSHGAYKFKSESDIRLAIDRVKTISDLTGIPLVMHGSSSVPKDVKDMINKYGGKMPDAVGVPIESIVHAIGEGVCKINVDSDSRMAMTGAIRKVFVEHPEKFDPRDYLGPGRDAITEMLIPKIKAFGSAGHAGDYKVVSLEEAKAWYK
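40 nM FBPA preincubated 10 min at RT with compound (up to 57.5 uM final), then substrate plus GAPDH/TPI/NAD/arsenate coupling and diaphorase/resazurin added. Fluorescence read after 20 min at RT, 525/598 nm.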
Sm TGR block = inhibitors of Schistosoma mansoni thioredoxin glutathione reductase; purified TGR, DTNB reduction, TNB absorbance 405 nm; Q962Y6; Potency, µM (series often up to 114 µM), for inactives: at the top dose activity change, negative = inhibition, actives largely listed as inhibitors; AID 485364; 3% of 360,000 active; further: nearly all actives have a fitted effect of over 60% in size
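First, TGR (20 nM dispensed) and NADPH were mixed with compound. Second, a 15 min room-temperature incubation followed. Third, further NADPH and then DTNB were added to start the reaction. Finally, TNB absorbance was monitored kinetically.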
RE007 growth inh = less growth of the S. pombe RE007 Vpr strain. Potency, µM (doses to about 92.2 µM), for the others: top-dose activity change, negative = less growth, hits mostly inhibitors. 0.21% of 360,000 active. S. pombe RE007 Vpr strain, BacTiter-Glo ATP luminescence, 24 h; active means well fitted falling curve with a large enough effect; inconclusive means small, poorly fitted or top-dose-only effect; inactive means no such curve, though single readings can be large or run the other way; further: nearly all actives have a fitted effect of over 50% in size
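Fission yeast RE007 carrying one integrated HIV-1 vpr copy, seeded at OD 0.01 in PMG+AL medium with 23 nL pinned compound. Grown 24 h at 30 degrees; viability read by BacTiter-Glo luminescence after 5 min.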
LmPK inh = LmPK (Leishmania mexicana) enzyme inhibition; Q27686; purified LmPK, Kinase-Glo ATP luminescence, 1 h; Potency, µM (top dose mostly 57.5 µM), inactives show at the highest dose activity change, negative = inhibition, hits mostly inhibitors; 0.37% of 290,000 active
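Pyruvate kinase activity monitored as ATP production (luciferase luminescence). Conditions: 0.1 nM enzyme, 0.5 mM PEP, 0.1 mM ADP, 1 h, RT; normalized against uninhibited and no-enzyme wells.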
Tb PYK inh = T. brucei pyruvate kinase inhibition. Q57TT1. TbPYK enzyme, Kinase-Glo Plus ATP luminescence, 45 min. Potency, µM (doses to about 76.8 µM), for the others: top-dose activity, negative = inhibition, usual class: inhibitors. 0.12% of 410,000 active; further: nearly all actives have a fitted effect of over 50% in size
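Glycolytic pyruvate kinase of T. brucei was incubated with substrate, test compound and 130 uM ADP for 45 minutes at room temperature. Luminescent Kinase-Glo Plus signal was measured after 10 minutes.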
Numbers without * were called inactive; ? = inconclusive; . = no result shown; [ ] = remark or other dose. Hits are enriched below; roughly 3.3% of the tested compounds scored in any of these assays. Unless noted, the call rests on the fitted dose curve; in most records, active means well fitted curve in the direction sought with a large enough effect; inconclusive means small, poorly fitted or top-dose-only effect, or another doubt; inactive means no such curve, though single readings can be large; an effect the other way counts as inactive or inconclusive. On the % scale 0 is the no-effect control and ±100 the full control effect; potency means the concentration at half of the fitted maximal effect.

SMILES	Giardia FBPA inh	Sm TGR block	RE007 growth inh	LmPK inh	Tb PYK inh
CC(=O)c1ccc(NC(=S)Nc2ccc3cn[nH]c3c2)cc1	-22%	20µM*	-8%	-4%	1%
COc1ccc(CNC(=O)c2nc(S(=O)(=O)Cc3ccccc3)ncc2Cl)cc1	.	2.5µM*	-7%	-10%	19%
Cc1ccccc1-c1nc(SCc2cccnc2)c2c(=O)n(C)c(=O)n(C)c2n1	1%	45µM*	?	3%	-9%
N#Cc1nccnc1S(=O)(=O)c1cccs1	-25%	0.1µM*	-10%	17%	11%
Cc1ccc(S(=O)(=O)CCC(=O)N2CCN(c3ccc(Cl)cc3)CC2)cc1	1%	13µM*	-4%	6%	-2%
COc1ccccc1CNC(=O)c1sc2nc3n(c(=O)c2c1C)CCC3	.	13%	.	.	3%
CCc1ccccc1NC(=O)CCS(=O)(=O)c1cccc2nonc12	.	-30%	.	.	-4%
COC(=O)CCC(=O)Nc1cc(Cl)cc(Cl)c1	13%	20%	3%	3%	-1%
CC(=O)Nc1c2c(nn1-c1ccc(C)cc1C)CSC2	4%	-30%	1%	9%	-1%
O=C(NCc1cccc(CNC(=O)c2ccco2)c1)c1ccco1	0%	0%[11.4 µM]	8%	3%	-3%
CC(=O)CCS(=O)(=O)c1ccc(Oc2ccc(S(=O)(=O)CCC(C)=O)cc2)cc1	8%	10µM*	-16%	3%	4%
CC(=O)OC(C(=O)NCc1ccco1)c1ccncc1 (stereo unspecified)	-6%	45µM*	-11%	-1%	9%
COc1ccc(N(Cc2ccccc2)C(=O)c2nc(S(C)(=O)=O)ncc2Cl)cc1	.	5.6µM*	.	.	-5%
CCN(CC)S(=O)(=O)c1cccc(-c2n[nH]c(=S)n2Cc2ccccc2)c1	11%	-18%	14%	-2%	5.6µM*
Cc1cc(C)c2c(-n3cccc3)c(C(=O)NNS(=O)(=O)c3ccc(Br)cc3)sc2n1	9%	1%	28%	4%	1%
CCOC(=O)N1CCN(C(=O)CCc2ccccc2)CC1	1%	9%	14%	-15%	3%
CC1CCCCN1CC(=O)c1c[nH]c2ccccc12 (stereo unspecified)	-11%	-31%	9%	-1%	-2%
O=[N+]([O-])c1ccc(N=Nc2c(Cl)cc(O)cc2Cl)cc1	1%	0%	.	22µM*	-28%
COc1ccc(Cn2cc([N+](=O)[O-])nc2C)cc1[N+](=O)[O-]	2%	5%	2%	-2%	-16%
Cc1[nH]n(-c2ccccc2)c(=O)c1N=Nc1cccc(Cl)c1	?	16%	-11%	-1%	11%
O=C(NC(=S)Nc1ccc(Br)c(Cl)c1)C1CC1	.	0%	4%	-7%	3%
Cn1c(=O)[nH]c(=O)c2c1nc(Br)n2CCC(=O)c1ccccc1	0%	13µM*	-11%	1%	-3%
CCN(CC)S(=O)(=O)c1ccc(NC2c3ccccc3C(=O)N2Cc2ccco2)cc1 (stereo unspecified)	9%	22µM*	3%	3%	-22%
CCOC(=O)CSc1nc(N)c(C#N)c(-c2ccc(OC)cc2)c1C#N	-2%	0%	-4%	2%	1%
CC1(c2nnc(-c3ccncc3)o2)CC(c2ccc([N+](=O)[O-])cc2)=NO1 (stereo unspecified)	-3%	35µM*	11%	3%	4%
SMILES	Giardia FBPA inh	Sm TGR block	RE007 growth inh	LmPK inh	Tb PYK inh
C/C(=N\NC(=O)c1cccc(S(=O)(=O)N2CCOCC2)c1)c1ccc(OC(F)F)cc1	.	0%	-10%	.	-10%
CCN(CC)S(=O)(=O)c1ccc(NC2c3ccccc3C(=O)N2Cc2ccc3c(c2)OCO3)cc1 (stereo unspecified)	1%	0%	3%	-8%	5%
O=C(NC(=S)Nc1ccc(N2CCCCC2)cc1)c1ccco1	-10%	16µM*	-7%	-3%	1%
Cn1nnnc1Sc1ncnc2scc(-c3ccccc3C(F)(F)F)c12	.	4µM*	.	.	?
COc1ccc(CNC(=O)CCS(=O)(=O)c2ccc3c(c2)NC(=O)C(C)S3)cc1 (stereo unspecified)	-10%	-1%	3%	0%	7%
COc1ccc(OC)c(S(=O)(=O)NCc2cn3cccc(C)c3n2)c1	1%	-19%	-12%	0%	-7%
CCOC(=O)C1=C(C)N=c2s/c(=C\c3ccc(C(=O)O)cc3)c(=O)n2C1c1ccc(F)cc1 (stereo unspecified)	-5%	0%	2%	9%	0%
COc1ccc(CNC(=O)CSc2cccc3cccnc23)cc1	-5%	5%	10%	2%	1%
CCCCCCC(=O)N(O)C1CC(=O)N(Cc2ccccc2)C1=O (stereo unspecified)	-5%	?	-9%	7%	-15%
Cc1c(C#N)c(NC(=O)CCl)n(Cc2cccs2)c1C	-15%	4µM*	4%	12%	0%
C=C1C(=O)O[C@@H]2C[C@@H](C)[C@H]3C=CC(=O)[C@]3(O)C[C@@H]12	7%	35µM*	2%	1%	-2%
Cc1cccc2sc(N(Cc3cccnc3)C(=O)CCS(=O)(=O)c3ccccc3)nc12	.	4.5µM*	.	.	-15%
S=c1[nH]nc(Cc2ccccc2)n1-c1ccccc1	3%	-6%	6%	?	?
COc1cccc(COC(=O)c2cc(S(=O)(=O)N3CCOCC3)ccc2Cl)c1OC	.	.	4%	.	2%
NC(=O)CN1C(=O)/C(=c2\sc3nc(=O)c(Cc4ccccc4)nn3c2=O)c2ccccc21	?	0.35µM*	-3%	-3%	?
O=C1CCCC2=C1C(c1ccc(O)c(O)c1)Nc1ccc3ncccc3c12 (stereo unspecified)	?	20µM*	-12%	?	?
N#Cc1ccc(S(=O)(=O)NC2CCN(Cc3ccccc3)CC2)cc1	4%	-22%	6%	-16%	3%
C/C(=N\N=C(/N)SC1CC(=O)N(c2ccc(Br)cc2)C1=O)c1cccs1 (stereo unspecified)	0%	14µM*	-1%	-2%	-13%
CN1C(=O)CC(c2ccco2)Sc2ccccc21 (stereo unspecified)	3%	40µM*	-2%	-1%	-8%
O=C(C(Cc1ccccc1)N1C(=O)C2C3C=CC(C3)C2C1=O)N1CCCCC1 (stereo unspecified)	1%	0%	2%	8%	-11%
COC(=O)C(CC(=O)c1ccc(Br)cc1)n1cccn1 (stereo unspecified)	2%	4.5µM*	?	-7%	-11%
COc1ccccc1C(=O)Nc1ccnn1C1CCN(CCC(C)c2ccc(C)o2)CC1 (stereo unspecified)	2%	?	-5%	2%	-9%
C#CCNC(=O)C1=C[C@@H](c2ccc(C(F)(F)F)cc2)C[C@@H](OCc2ccc(CO)cc2)O1	.	.	-11%	.	1%
Cc1cc2nnc(SCC(=O)NCc3cccs3)n2c2ccccc12	3%	0%	16%[3.69 µM]	2%	.

Screens as filed in PubChem BioAssay.
